Test results published in ChEMBL document CHEMBL3988442, “University of Dundee, Small-Polar-MMV Screening Library” (2021).

Experiments:
[1] = biological target: T1, Aspartate--tRNA(Asp/Asn) ligase (Mycobacterium tuberculosis (strain ATCC 25618 / H37Rv)) (UniProt P9WFW3); experiment: Assay for Asp RNA synthetase-1 from Mycobacterium tuberculosis; type: functional; parameters: scale not given: direction of the effect not stated beside the values; details: 30 µM; note: in the data most compounds retested in dose-response had high values
T1 sequence (whole entry): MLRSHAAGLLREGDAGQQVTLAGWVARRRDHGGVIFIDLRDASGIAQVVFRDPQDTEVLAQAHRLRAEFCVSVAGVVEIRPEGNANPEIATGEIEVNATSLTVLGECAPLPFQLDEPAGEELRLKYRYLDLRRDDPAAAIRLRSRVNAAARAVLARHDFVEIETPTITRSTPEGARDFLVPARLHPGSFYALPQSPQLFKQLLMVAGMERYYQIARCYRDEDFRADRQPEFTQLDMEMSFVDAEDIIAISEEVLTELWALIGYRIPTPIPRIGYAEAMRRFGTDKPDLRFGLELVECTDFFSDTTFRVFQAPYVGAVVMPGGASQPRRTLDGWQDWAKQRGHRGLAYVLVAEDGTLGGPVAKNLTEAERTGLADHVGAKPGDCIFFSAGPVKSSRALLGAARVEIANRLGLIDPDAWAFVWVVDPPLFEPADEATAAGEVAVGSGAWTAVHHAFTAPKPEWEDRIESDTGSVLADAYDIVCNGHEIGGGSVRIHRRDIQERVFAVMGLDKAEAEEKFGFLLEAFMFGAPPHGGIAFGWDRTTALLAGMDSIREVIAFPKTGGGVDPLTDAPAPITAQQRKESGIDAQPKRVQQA

[2] = biological target: Shiga toxin 2 (Escherichia coli O157:H7) (UniProt P09385+P09386); experiment: E. coli 0.157:H7 Shiga Toxin SOP - stx2 screening assay; type: functional; parameters: scale not given: direction of the effect not stated beside the values; details: 30 µM

## Cc1cc(C[C@@H]2COC[C@H]2NCc2ccc(Br)s2)on1
[1]
  Percent Effect: -1.77%
[2]
  Percent Effect: 4.69%

## Cc1nc(CN2CCCC(NCc3c(C)nc4sccn34)C2)no1 (centres undefined)
[1]
  Percent Effect: 2.46%
[2]
  Percent Effect: -20.2%

## O=C([C@H]1C[C@H]2OCC[C@H]2N(C(=O)C2CCOCC2)C1)N1CCCCO1
[1]
  Percent Effect: 0.757%
[2]
  Percent Effect: -26.6%

## c1cnnc(N2CCCC2CNc2ncnc3ccccc23)c1 (centres undefined)
[1]
  Percent Effect: 3.45%
[2]
  Percent Effect: -33.7%

## CN(C)Cc1ccnc(C2CCCN2Cc2cc[nH]n2)n1 (centres undefined)
[1]
  Percent Effect: -4.42%
[2]
  Percent Effect: 9.83%

## Cn1nc(C2CCCN(Cc3cccc(F)c3)C2)c2nccnc21 (centres undefined)
[1]
  Percent Effect: -0.491%
[2]
  Percent Effect: 14.8%

## CN(C)C(=O)N1CCOCC2(CCN(c3ncccn3)C2)C1 (centres undefined)
[1]
  Percent Effect: 0.466%
[2]
  Percent Effect: 10%

## CS(=O)(=O)NCC1CCCN(C(=O)COc2ccc(F)cc2)C1 (centres undefined)
[1]
  Percent Effect: -1.75%
[2]
  Percent Effect: -25.1%

## CCN1CC(C(=O)NCc2ccccc2-n2cccn2)CC1=O (centres undefined)
[1]
  Percent Effect: 7.12%
[2]
  Percent Effect: 20.1%

## Cc1nc(CN2CCC(CNC(=O)Nc3ccccn3)CC2)oc1C
[1]
  Percent Effect: 5.15%
[2]
  Percent Effect: -4.66%

## Cc1cc(CN(C)C(=O)C2CCCN(C(=O)c3ccc(Cl)cc3)C2)no1 (centres undefined)
[1]
  Percent Effect: 8.83%
[2]
  Percent Effect: -26.7%

## CCCC(=O)N1CC[C@@H]2[C@H](CC1)N(Cc1cccnc1)CCS2(=O)=O
[1]
  Percent Effect: -0.493%
[2]
  Percent Effect: -7.37%

## Cc1ccoc1C(=O)N1CCOCC2(CCN(c3ncccn3)C2)C1 (centres undefined)
[1]
  Percent Effect: 5.74%
[2]
  Percent Effect: 8%

## Cc1cccc(CN2CCc3nnc(CN4CCCC4=O)n3CC2)n1
[1]
  Percent Effect: -2.89%
[2]
  Percent Effect: 3.17%

## c1ccc(CN2CCc3nnc(CN4CCCCC4)n3CC2)nc1
[1]
  Percent Effect: 3.71%
[2]
  Percent Effect: 1.8%

## COc1ccccc1CC(=O)N1CC[C@@]2(CCCO2)[C@@H](OC)C1
[1]
  Percent Effect: 4.54%
[2]
  Percent Effect: 52.7%

## CC(C)N1CC(C(=O)NCCOc2ccc3c(c2)OCO3)CC1=O (centres undefined)
[1]
  Percent Effect: -3.6%
[2]
  Percent Effect: 13.8%
